Data from PubChem BioAssay AID1671190 (National Center for Advancing Translational Sciences (NCATS), 2021).
Where “and” joins values, the source holds several entries; their conditions need not be identical. Identical values can stand only once. The campaign covered roughly 580,000 compounds. About 6,100 (1.1%) were called active. About 15% were inconclusive and are not listed. Calls come from the whole dose curve; as a rule, active = well fitted inhibition curve with a large enough effect; inconclusive = small, poorly fitted or top-dose-only effect, or another doubt; inactive = no such curve, though single readings can be large or run the other way. The list comes from a sample in which actives are over-represented; it also holds similar structures and randomly drawn compounds. Where a call stands in place of a potency, no number is given.

Each molecule was assayed against Polyunsaturated fatty acid lipoxygenase ALOX12 (Homo sapiens) (UniProt P18054) (assay: Primary qHTS assay for inhibitors of human arachidonate 12S-lipoxygenase (ALOX12): Round 2). Details: purified 12hLO, xylenol orange hydroperoxide absorbance; series mostly up to 108 µM.
Polyunsaturated fatty acid lipoxygenase ALOX12 (Homo sapiens), sequence (P18054 whole entry, looked up): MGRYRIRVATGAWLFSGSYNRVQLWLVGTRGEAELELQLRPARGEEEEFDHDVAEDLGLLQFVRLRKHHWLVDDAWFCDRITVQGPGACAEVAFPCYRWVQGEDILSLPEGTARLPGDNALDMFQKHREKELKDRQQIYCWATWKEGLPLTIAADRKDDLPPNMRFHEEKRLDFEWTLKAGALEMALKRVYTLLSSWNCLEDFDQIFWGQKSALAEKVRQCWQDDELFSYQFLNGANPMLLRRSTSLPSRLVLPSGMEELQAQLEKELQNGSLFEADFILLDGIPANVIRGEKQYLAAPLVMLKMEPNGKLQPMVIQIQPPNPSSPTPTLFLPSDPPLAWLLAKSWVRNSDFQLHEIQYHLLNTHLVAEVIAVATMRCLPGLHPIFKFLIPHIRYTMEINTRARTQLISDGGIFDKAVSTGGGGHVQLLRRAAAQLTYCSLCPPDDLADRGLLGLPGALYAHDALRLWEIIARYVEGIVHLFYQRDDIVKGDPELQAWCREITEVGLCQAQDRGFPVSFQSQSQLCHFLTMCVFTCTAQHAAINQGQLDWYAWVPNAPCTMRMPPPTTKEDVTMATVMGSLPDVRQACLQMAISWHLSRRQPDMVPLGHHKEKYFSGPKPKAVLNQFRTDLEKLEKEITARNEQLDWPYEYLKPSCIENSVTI
Excerpt: Assay Provider: Theodore R. Holman Ph.D. University of California, Santa Cruz, California Human lipoxygenase 12hLO is a member of the closely related lipoxygenase family of enzymes which catalyze the site-specific oxidation of arachidonic acid to various hormone precursor molecules and as such is a candidate for drug development in a variety of disease areas, such as cancer and inflammation. Inhibition of 12hLO activity was screened by utilizing arachidonic acid as a substrate. The extent of hydroperoxide product formation was measured by a secondary chromogenic reaction in which xylenol orange (XO, Sigma-Aldrich, cat. number 39,818-7) reacts with the ferric ions produced from the reaction between the hydroperoxide and ferrous ions. The Fe (III)-XO complex is characterized with red-shifted absorbance at 560 nm. A purified preparation of human 12hLO was supplied by Dr. Holman laboratory, University of California, Santa Cruz.
PROTOCOL TABLE SEQUENCE No. (e.g., 1, 2, 3, etc.); […] (e.g., Cells, Incubation, Reagent, etc.); VALUE; DESCRIPTION 1; Enzyme; 3 uL; 150 nM 12hLO enzyme solution dispensed in 1536-well Greiner black, clear bottom plates. 2; Compound; 23 nL; compounds and controls were added. 3; Incubate; 15 min; room temperature. 4; Substrate; 1 uL; 40 uM arachidonic acid (final concentration). 5; Incubate; 30 min; room temperature. 6; Reagent; 4 uL; Fe-XO solution was added to each well. 7; Incubation; 30 min; room temperature 8; Detector; absorbance; Read 1 at 405 nm absorbance using ViewLux (Perkin-Elmer) CCD imager. 9; Detector; absorbance; Read 2 at 573 nm absorbance using ViewLux (Perkin-Elmer) CCD imager. NOTES (numbers refer to sequence above) 1; 150 nM 12hLO (final concentration) in buffer solution (25 mM Hepes, 0.01% Triton X-100, pH 7.0) was dispensed in columns 1, 2, 5-48. Column 1 is neutral (100% activity). Buffer only was dispensed in columns 3 and 4 as no enzyme negative controls. The plates were covered with metal lids with gas-exchange holes. 2; Compounds were pin transferred via a Kalypsys Pin Tool (Wako USA) in column 5-48. Control compound was transferred in column 2, titration of nordihydroguaiaretic acid (NDGA, Sigma-Aldrich, N5023) with top concentration of 20 mM in DMSO then 1:3 dilution in duplicate. Dilution factor of 23 nL into 4 uL final assay volume. 3; Covered assay plates were incubated for 15 min at room temperature. 4; Substrate was added to start the reaction; 40 uM arachidonic acid (Sigma-Aldrich, St. Louis, MO) was dispensed throughout the plate. 6; Chromogenic detection reagent solution (divalent iron/xylenol orange, Fe-XO) was added to each well: 200 uM xylenol orange, 300 uM ferrous ammonium sulfate prepared freshly in 50 mM sulfuric acid. 8, 9; Two absorbance readouts were obtained at 405 nm and at 573 nm using a ViewLux high-throughput CCD plate imager (Perkin-Elmer). The 573 to 405 (Read 2 / Read 1) absorbance ratio was used to compute reaction progress.
Potency is the fitted concentration of half-maximal effect.

SMILES | Potency
CC(C)C[C@@H]1N[C@H](C(=O)NCc2ccc(F)cc2)Cc2cn(C)c3cccc1c23 | inactive
CCCC1CCC(c2ccc(-c3ccc4c(n3)CCC(CCC)C4)cc2)CC1 (configuration not stated) | inactive
C=CCNC(=O)CSc1nc(-c2ccccc2)c(-c2ccccc2)o1 | inactive
COc1ccc(-c2nc3ccccc3n2CCC(C)C)cc1OC | inactive
COc1ccc(S(=O)(=O)Nc2ccc(O)c(Sc3nc4ccccc4s3)c2)cc1 | 44.7 µM (active) and 22.4 µM (active)
Cc1ccc(-c2c3c(=O)n(C)c(=O)n(C)c3cn2-n2cnnc2)cc1 | inactive
COc1ccc(C)cc1NC(=O)NC(C(=O)N1CCc2ccccc21)C(C)C (configuration not stated) | inactive
COc1ccc(-c2ccc3nnc(CNC(=O)C(C)Oc4ccc(Cl)cc4)n3n2)cc1 (configuration not stated) | inactive
Cc1cc(C)n(CCC(=O)NCC2CCN(c3cc(-c4ccc(F)cc4)[nH]n3)CC2)n1 | inactive
C(=NCc1ccccc1)c1cn(-c2ccccc2)nc1-c1cccs1 | 50.1 µM (active)
Cc1ccc(-c2cn(CCC(N)=O)c(=O)cn2)cc1 | inactive
CCC(=O)Nc1ccc2nc(-c3ccccc3C)oc2c1 | inactive
O=C(O)c1ccc(CSc2ccc(Cl)cc2Cl)cc1 | inactive
CCCCS(=O)(=O)CCCCCO | inactive
O=C(Nc1ccc(N2CCOCC2)c(Cl)c1)c1ccc2c3c(cccc13)CC2 | inactive
CC(C)Cn1cncc1CNC(=O)c1ccc2nc(-c3ccc(F)cc3)cn2c1 | inactive
Cc1cc(C)c2sc(NC(=O)c3ccc(S(=O)(=O)N4CCCC4)cc3)nc2c1 | inactive
CCCCc1cc(C[C@H]2CNCC[C@H]2CC(=O)N(CC)CC)no1 | inactive
CC1(C)NC(=O)N(CCCC(=O)Nc2cccc3cccnc23)C1=O | inactive
CC(=O)c1c(C)[nH]c(C(=O)c2oc3ccc(Cl)cc3c2C)c1C | inactive
CCOC(=O)Cn1c(=O)n(-c2ccccc2OC)c2nc(-c3cccc(F)c3)nc(C(N)=O)c21 | 11.2 µM (active)
CC(C)CC1CCCN1 (configuration not stated) | inactive
c1ccc([C@@H]2CNC[C@H]2COCC2CC2)nc1 | inactive
CCNC(=O)O[C@@H]1CO[C@H]2[C@@H]1OC[C@@H]2NC(=S)Nc1cccc2ccccc12 | 56.2 µM (active)
Cc1nn(C)c2nc(C(C)C)cc(C(=O)N3CCN(c4ncccn4)CC3)c12 | inactive
COc1ccc(NC(=O)ON=C2c3ccccc3-c3ccccc32)cc1 | inactive

SMILES | Potency
COC(=O)C1=C(C)N(C)C(C)=C(C(=O)OC)C1c1cccc(Br)c1 | inactive
O=C(NC(=S)NC1CCCCC1)c1ccc(Cl)cc1 | 2.82 µM (active)
CCC(CO)Oc1cc(NC(=O)c2ccc(Cl)cc2)c2ncn(C(C)C)c2c1 (configuration not stated) | 3.16 µM (active)
COc1ccc(C(=O)c2sc(Nc3cccc(F)c3)nc2N)cc1 | inactive
COc1cc(OC)cc(C(=O)OCC(=O)Nc2c(C)cccc2C(C)C)c1 | inactive
N#CCCc1c(O)ccc2ccccc12 | inactive
O=C(NCc1ccc(Cl)cc1)c1cc(-c2ccc[nH]2)n[nH]1 | 31.6 µM (active)
COc1ccccc1C(=O)N1CCCN(CCc2ccccc2)c2ccccc21 | inactive
CCCCCOc1ccc2c(C)c(CCC(C)C)c(=O)oc2c1 | inactive
CC(=O)c1ccc(NC(=O)[C@@]2(CC(=O)O)CC(c3ccc(Br)cc3)=NO2)cc1 | 44.7 µM (active)
COc1ccc(CCNC(=O)CSc2nc(C)nc3c2oc2ccccc23)cc1OC | inactive
Cc1nn(C)c2c1c(C(F)(F)F)cc(=O)n2C(C)C(=O)NCc1ccc(Cl)cc1 (configuration not stated) | inactive
Cc1ccc(NC(=O)CN2C(=O)C(C)(C)c3cc(S(=O)(=O)N4CCCCC4)ccc32)cc1F | inactive
O=C(OCc1nc2ccccc2o1)c1ccc2ccccc2c1 | inactive
COC(=O)C1=C(C)Nc2nc3ccccc3n2C1c1cc(OC)c(O)c(OC)c1 (configuration not stated) | inactive
CCNC(=S)Nc1ccc(C)cc1Br | inactive
O=C(NCCn1c(-c2ccccc2)nc2ccccc21)NCc1ccccc1 | inactive
Cc1cc(CN2CCN(Cc3nc(C(C)(C)C)no3)CC2)no1 | inactive
c1ccc(CN2CCc3c(sc4c3c(N3CCOCC3)nc3nnnn34)C2)cc1 | inactive
Cc1[nH]c2ccccc2c1C(=O)C(C)Sc1nnc(C2CC2)o1 (configuration not stated) | inactive
CSc1ccccc1C(=O)NC(C)c1ccccc1 (configuration not stated) | inactive
Cc1ccc(S(=O)(=O)/N=C2\C=C(NS(=O)(=O)c3ccc(C)cc3)C(=O)c3ccccc32)cc1 | 15.8 µM (active)
COc1cc2c(cc1O)NC(=O)CC2c1cn[nH]c1-c1cc(C)ccc1C (configuration not stated) | inactive
Cc1ccc(S(=O)(=O)n2nc(-c3ccc(Cl)cc3)nc2NCc2ccccc2)cc1 | inactive
CN(C)c1ccc(C(=O)NCc2nnc3cc(-c4nc(C5CC5)no4)ccn23)cc1 | inactive
CCNC(=O)CN1CCCN(C(=O)CCCc2c[nH]c3ccccc23)CC1 | inactive
